# Results: PubChem BioAssay (NCI)
# “And” between values parts separate entries of the source, which are not always exact repeats. Equal values may be shown once. This is part of a sample that, as a whole, favours compounds with a hit. Of some 83,000 tested, about 20% had one in any assay.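 Note: values are percent growth. 100 is the growth of untreated cells, values between 100 and 0 indicate rising inhibition; between -100 and 0 indicates cell death.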 The source made the active and inactive calls. How the source made its calls: active means growth percent below 10; inactive means the rest.
# Test system: MDA-MB-468 breast
# Experiment: NCI-60 one-dose screen, 48 h (100 = growth as untreated, 0 = no growth, -100 = all killed)
# Conditions: 10 µM unless noted
row,Compound,growth
1,O=C(NCc1ccc(Cn2c(=O)sn(-c3ccc(Cl)cc3)c2=O)cc1)OCc1ccc2c(Cl)cc(Cl)c(O)c2n1,45.4% (inactive)
2,CSc1nnc(-c2cc3c([nH]c4ccccc43)c(-c3cccc(O)c3)n2)n1-c1ccc(C)cc1,20.4% (inactive)
3,Cc1ccc(NC(=O)Nc2nc3ccc([N+](=O)[O-])cc3s2)cc1,-15.6% (active)
4,CCN(CC)CC(=O)Nc1cccc(C(=O)OC(C)C)c1,115% (inactive)
5,COc1ccc(NC(=O)[C@H](C)N)cc1C(=O)Nc1cccc(-c2cc(=O)c3c(OC)c(OC)c(OC)cc3o2)c1,58.5% (inactive)
6,Clc1ccc2c(c1)N(C1CCCN(Cc3ccccc3)C1)c1ccccc1S2 (configuration not stated),29.5% (inactive)
7,O=C(O)c1nc(-c2ccccc2)oc1N1CCOCC1,99.8% (inactive)
8,CNC(=O)c1cc(Oc2ccc3nc(NC(=O)Nc4ccc(Cl)c(Cl)c4)sc3c2)ccn1,68.3% (inactive)
9,CC(C)NC(=O)c1cc(-c2ccc(NC(=O)Nc3ccc(N4CCOCC4)c(C(F)(F)F)c3)cc2)nc2cccnc12,92.1% (inactive)
10,COc1cccc(-c2nc3sccn3c2-c2ccnc(NCCNS(=O)(=O)c3ccccc3)n2)c1,67.4% (inactive)
11,CC(C)OC(=O)Nc1cc(F)ccc1F,92.8% (inactive)
12,COc1ccc(-c2nc3sccn3c2/C=C/C(=O)c2cc(OC)c(OC)c(OC)c2)cc1OC,-13.4% (active)
13,CS(=O)(=O)c1ccc(-c2nc3ccccn3c2/C=N/Nc2nc(-c3ccc(Cl)cc3)cs2)cc1,94.2% (inactive)
14,Cn1ccnc1C(=O)/C=C/c1ccc(C(=O)Nc2nc3ccccc3[nH]2)cc1,-3.55% (active)
15,C=CCc1nc2ccccc2s1,-14.5% (active)
16,O=S(=O)(Nc1ccc2c(c1)OCO2)c1ccc(-c2cnc(C3CC3)o2)cc1,-3.85% (active)
17,O=C(CNC(=O)c1cccc2ccccc12)Nc1ccccc1Oc1cccc(O)c1,-3.16% [5 µM] (active)
18,O=C(N/N=C/c1ccc(O)c(O)c1)c1sc2ccccc2c1Cl,88.8% (inactive)
19,CC1(C)CC[C@]23CC[C@]4(C)[C@H](CC[C@@H]5[C@@]6(C)C/C(=C/c7cccnc7)C(=O)C(C)(C)[C@@H]6CC[C@]54C)[C@H]2[C@H]1OC3=O,56.9% [100 µM] (inactive)

row,Compound,growth
1,CCCCNCCC(O)c1cc2ccc(C(F)(F)F)cc2c2cc(C(F)(F)F)ccc12 (configuration not stated),-91% (active)
2,COc1ccccc1/C=C1\COc2ccc(O)c(O)c2C1=O,12.6% (inactive)
3,Cc1ccc(S(=O)(=O)NCCNc2nccc(-c3c(-c4cccc(N)c4)nc4sccn34)n2)cc1,63.2% (inactive)
4,CN1CCN(C2CCN(C(=O)Nc3cc(Oc4ccc(NC(=O)C5(C(=O)Nc6ccc(F)cc6)CC5)c(F)c4)ccn3)CC2)CC1,-70.7% (active) and 96.6% (inactive)
5,COc1ncc(-c2ccc3nccc(C#CCN4CCN(S(C)(=O)=O)CC4)c3c2)cc1NS(=O)(=O)c1ccc(F)cc1F,-67% (active)
6,Cc1cc(O)c(C(C)(C)C)cc1Sc1cc(C(C)(C)C)c(O)cc1C,67.2% (inactive)
7,COc1ccc(C2NC(=O)C(C#N)c3c2sc2c(F)cccc32)cc1 (configuration not stated),33.7% (inactive)
8,CN1CCN(Cc2ccc(NC(=O)c3[nH]ncc3Nc3ccnc4ccsc34)cc2)CC1,18.5% (inactive)
9,CCn1c(=O)c(C(=O)NCCCO)c(O)c2ccccc21,112% (inactive)
10,Nc1n[nH]c2cccc(C#Cc3cccc(C(=O)Nc4cc(CN5CCOCC5)cc(C(F)(F)F)c4)c3)c12,89.7% (inactive)
11,O=C(c1ccccc1)c1ccco1,118% (inactive)
12,CC(=O)Nc1sc2c(c1-c1nc3ccccc3s1)CNC2,-3.09% (active)
13,COC(=O)/C(CCC=C(C)C)=C1\[C@@H](OC(C)=O)C[C@@]2(C)[C@H]1C[C@@H](O)[C@H]1[C@@]3(C)CC[C@H](NCCN)[C@@H](C)[C@@H]3CC[C@@]12C,58.6% (inactive)
14,COc1cccc(CNc2nnc(C)c(C)n2)c1O,91.7% (inactive)
15,Cc1c(Br)cccc1NC(=O)c1sc2nc3c(cc2c1N)CN(Cc1ccccc1)CC3,16.8% (inactive)
16,NCCCNc1nc2ccccc2c2c(=O)c3cc(F)cc(Cl)c3sc12,73.4% (inactive)
17,CCCCn1cnc2c(=O)[nH]cnc21,104% (inactive)
18,O=C(/C=C1\C=CN(CCCCF)c2ccccc21)n1ccc2ccccc21,91.2% (inactive)
